Experiments:
[1] = tested on: U-2932; experiment: growth inhibition by drug alone (1 - RLU/untreated control) (fraction); higher = stronger inhibition; conditions: 177Lu-lilotomab satetraxetan 0 ug/ml
Outline: (§1)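 With or without 18 h pretreatment by a radiolabelled anti-CD37 antibody conjugate (~600 MBq/mg; 0.5 µg/ml RIVA, 1 µg/ml U-2932), RIVA and U-2932 cells were washed and plated at 3,000 cells/well. Pre-printed compound doses were 10/100 nM for RIVA and 10/1,000 nM for U-2932. Growth inhibition uses RealTime-Glo RLU relative to the untreated no-drug wells. The calculation is 1 − RLU/mean of 48 such wells per plate, with reads daily from day 3 after 1 h at 37°C.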

[2] = tested on: RIVA; experiment: as above; conditions: 177Lu-lilotomab satetraxetan 0 ug/ml
Outline: as §1

[3] = tested on: U-2932; experiment: growth inhibition by drug plus 177Lu-lilotomab satetraxetan (1 - RLU/untreated control) (fraction); higher = stronger inhibition; conditions: 177Lu-lilotomab satetraxetan 1 ug/ml
Outline: as §1

[4] = tested on: RIVA; experiment: as above; conditions: 177Lu-lilotomab satetraxetan 0.5 ug/ml
Outline: as §1

| SMILES | growth inhibition by drug alone ([1]; 10 nM, time (day): 3) | growth inhibition by drug alone ([1]; 10 nM, time (day): 4) | growth inhibition by drug alone ([1]; 10 nM, time (day): 5) | growth inhibition by drug alone ([1]; 10 nM, time (day): 6) | growth inhibition by drug alone ([1]; 1000 nM, time (day): 3) | growth inhibition by drug alone ([1]; 1000 nM, time (day): 4) | growth inhibition by drug alone ([1]; 1000 nM, time (day): 5) | growth inhibition by drug alone ([1]; 1000 nM, time (day): 6) | growth inhibition by drug alone ([2]; 10 nM, time (day): 3) | growth inhibition by drug alone ([2]; 10 nM, time (day): 4) | growth inhibition by drug alone ([2]; 10 nM, time (day): 5) | growth inhibition by drug alone ([2]; 10 nM, time (day): 6) | growth inhibition by drug alone ([2]; 100 nM, time (day): 3) | growth inhibition by drug alone ([2]; 100 nM, time (day): 4) | growth inhibition by drug alone ([2]; 100 nM, time (day): 5) | growth inhibition by drug alone ([2]; 100 nM, time (day): 6) | growth inhibition by drug plus 177Lu-lilotomab satetraxetan ([3]; 10 nM, time (day): 3) | growth inhibition by drug plus 177Lu-lilotomab satetraxetan ([3]; 10 nM, time (day): 4) | growth inhibition by drug plus 177Lu-lilotomab satetraxetan ([3]; 10 nM, time (day): 5) | growth inhibition by drug plus 177Lu-lilotomab satetraxetan ([3]; 10 nM, time (day): 6) | growth inhibition by drug plus 177Lu-lilotomab satetraxetan ([3]; 1000 nM, time (day): 3) | growth inhibition by drug plus 177Lu-lilotomab satetraxetan ([3]; 1000 nM, time (day): 4) | growth inhibition by drug plus 177Lu-lilotomab satetraxetan ([3]; 1000 nM, time (day): 5) | growth inhibition by drug plus 177Lu-lilotomab satetraxetan ([3]; 1000 nM, time (day): 6) | growth inhibition by drug plus 177Lu-lilotomab satetraxetan ([4]; 10 nM, time (day): 3) | growth inhibition by drug plus 177Lu-lilotomab satetraxetan ([4]; 10 nM, time (day): 4) | growth inhibition by drug plus 177Lu-lilotomab satetraxetan ([4]; 10 nM, time (day): 5) | growth inhibition by drug plus 177Lu-lilotomab satetraxetan ([4]; 10 nM, time (day): 6) | growth inhibition by drug plus 177Lu-lilotomab satetraxetan ([4]; 100 nM, time (day): 3) | growth inhibition by drug plus 177Lu-lilotomab satetraxetan ([4]; 100 nM, time (day): 4) | growth inhibition by drug plus 177Lu-lilotomab satetraxetan ([4]; 100 nM, time (day): 5) | growth inhibition by drug plus 177Lu-lilotomab satetraxetan ([4]; 100 nM, time (day): 6) |
| --- | --- | --- | --- | --- | --- | --- | --- | --- | --- | --- | --- | --- | --- | --- | --- | --- | --- | --- | --- | --- | --- | --- | --- | --- | --- | --- | --- | --- | --- | --- | --- | --- |
| CNC(=O)c1cc(Oc2ccc(NC(=O)Nc3ccc(Cl)c(C(F)(F)F)c3)c(F)c2)ccn1 [Regorafenib (BAY 73-4506)] | 0.146 | 0.0913 | 0.0627 | -0.0165 | 0.26 | 0.284 | 0.302 | 0.217 | 0.0302 | 0.118 | 0.0999 | 0.0537 | 0.189 | 0.262 | 0.302 | 0.293 | 0.125 | 0.179 | 0.283 | 0.319 | 0.269 | 0.291 | 0.39 | 0.48 | 0.632 | 0.688 | 0.717 | 0.733 | 0.463 | 0.581 | 0.629 | 0.644 |
| Nc1ccccc1NC(=O)c1ccc(CNC(=O)OCc2cccnc2)cc1 [Entinostat (MS-275, SNDX-275)] | 0.036 | 0.00325 | 0.00221 | 0.0268 | 0.833 | 0.861 | 0.874 | 0.887 | -0.0286 | -0.0282 | -0.046 | -0.113 | 0.288 | 0.217 | 0.174 | 0.114 | 0.053 | 0.0586 | 0.0668 | 0.217 | 0.855 | 0.89 | 0.908 | 0.928 | 0.486 | 0.568 | 0.585 | 0.591 | 0.604 | 0.62 | 0.628 | 0.595 |
| O=C(NOC[C@H](O)CO)c1ccc(F)c(F)c1Nc1ccc(I)cc1F | 0.189 | 0.198 | 0.0482 | 0.0357 | 0.152 | 0.19 | 0.102 | 0.0951 | 0.198 | 0.141 | 0.026 | -0.212 | 0.191 | 0.122 | 0.0195 | -0.189 | 0.138 | 0.163 | 0.15 | 0.218 | 0.162 | 0.231 | 0.189 | 0.269 | 0.487 | 0.514 | 0.508 | 0.496 | 0.552 | 0.532 | 0.512 | 0.467 |
| CN(C)C[C@@H]1CCn2cc(c3ccccc32)C2=C(C(=O)NC2=O)c2cn(c3ccccc23)CCO1 | 0.148 | 0.0748 | 0.0024 | -0.0699 | 0.292 | 0.306 | 0.226 | 0.249 | 0.0588 | 0.0867 | -0.0102 | -0.214 | 0.041 | 0.0997 | 0.0496 | -0.0383 | 0.0704 | 0.125 | 0.141 | 0.173 | 0.448 | 0.48 | 0.458 | 0.49 | 0.423 | 0.561 | 0.581 | 0.582 | 0.462 | 0.539 | 0.554 | 0.545 |
| Cn1nnc2c(C(N)=O)ncn2c1=O [Temozolomide] | 0.0892 | 0.0648 | -0.0333 | -0.0967 | -0.0354 | 0.0378 | -0.0162 | -0.101 | 0.0977 | 0.0337 | -0.0714 | -0.291 | 0.0972 | 0.055 | 0.0367 | -0.03 | 0.00136 | 0.0294 | 0.0193 | 0.0893 | -0.0214 | 0.119 | 0.126 | 0.194 | 0.398 | 0.513 | 0.538 | 0.549 | 0.493 | 0.527 | 0.53 | 0.509 |
| O=C1C(Cl)=C(NCCN2CCOCC2)C(=O)c2ncccc21 | 0.114 | 0.106 | 0.0132 | 0.0178 | 0.227 | 0.184 | 0.124 | 0.0852 | 0.0132 | 0.0904 | -0.00365 | -0.238 | 0.102 | 0.139 | 0.12 | 0.0933 | 0.114 | 0.165 | 0.247 | 0.272 | 0.201 | 0.211 | 0.241 | 0.349 | 0.584 | 0.632 | 0.638 | 0.641 | 0.591 | 0.62 | 0.626 | 0.631 |
| C[C@@H](Oc1cc(-n2cnc3ccc(CN4CCN(C)CC4)cc32)sc1C(N)=O)c1ccccc1C(F)(F)F | 0.444 | 0.458 | 0.438 | 0.516 | 0.94 | 0.961 | 0.973 | 0.981 | 0.364 | 0.265 | 0.248 | 0.223 | 0.944 | 0.961 | 0.967 | 0.969 | 0.423 | 0.489 | 0.536 | 0.644 | 0.926 | 0.959 | 0.975 | 0.982 | 0.759 | 0.799 | 0.824 | 0.853 | 0.943 | 0.964 | 0.974 | 0.981 |

— the supplement of paper PMC6897291
